Experimental data taken from PubChem BioAssay (Tox21).
Records with an inconclusive call do not appear. A number with no mark means an inactive call. Activity calls are given as the source filed them. Calls follow the shape of the dose curve; as a rule, active = well fitted cell-killing curve with a large enough effect in the repeat runs; inconclusive = weak or mixed curves, or effect the other way; inactive = flat fitted curve, though single readings scatter.

Experiment: qHTS assay to identify small molecule agonists of the androgen receptor (AR) signaling pathway in the presence of an antagonist - cell viability counter screen (AID 1259379); also: nearly all actives have a fitted effect of over 25% in size
Conditions: MDA-kb2 viability, CellTiter-Fluor, 16 h; series mostly up to 92.4 µM; activity change, negative = cytotoxicity: at the top concentration
From the text: National Center for Advancing Translational Sciences [NCATS]
NIH Chemical Genomics Center [NCGC]
U.S. Environmental Protection Agency [EPA]
National Institutes of Environmental Health Sciences [NIEHS]
National Toxicology Program [NTP]
U.S. Food and Drug Administration [FDA]
Androgen receptor (AR) is an important member of nuclear receptor family. Its signaling plays a critical role in AR-dependent prostate cancer and other androgen related diseases. Considerable attention has been given in the past decades to develop methods to study and screen for the environmental chemicals that have the potential to interfere with metabolic homeostasis, reproduction, developmental and behavioral functions. Therefore AR binding assay for screening against androgen agonists and antagonists can be used to identify potential endocrine disruptors.
MDA-kb2 cells (from ATCC, deposited by Wilson et al.) are human breast carcinoma cells that were stably transfected with a luciferase reporter gene under control of the MMTV promoter that contains response elements for both androgen receptor (AR) and glucocorticoid receptor (GR). This particular screening for measuring luciferase reporter gene activity using MDA-kb2 cells against Tox21 10K library compounds is a confirmation study on agonist mode screening in the presence of AR-antagonist compound (Nilutamide) at 3.0uM final concentration. The cytotoxicity of the compounds was tested in parallel by measuring the cell viability using CellTiter-Fluor assay system (Promega, Madison, WI) in the same wells.
Tox21 Assay Protocol Summary:
MDA-kb2 cells (cells cultured without CO2) were dispensed at 3,000 cells/well in 4uL of culture medium into white wall/solid-bottom 1536-well plates (Corning Life Sciences, Corning, NY) using a Multidrop Combi (Thermo Fisher Scientific Inc., Waltham, MA) dispenser. The assay plates were incubated at 37C and 0% CO2 for 5hr. One uL of 3.0uM (final concentration) Nilutamide or assay buffer was added using two separate tips of Flying Reagent Dispenser (FRD, Aurora Discovery, San Diego, CA). Then 23nL of compounds dissolved in DMSO at 15 concentrations and positive controls were transferred to the assay plates using a Pintool station (Wako, San Diego, CA). The assay plates were incubated at 37C and 0% CO2 for 16 hr. After 15hr incubation at 37C, 1uL/well CellTiter-Fluor reagent (Promega Corporation) was added to each well of the assay plates using FRD. After 1hr incubation at 37C and 0% CO2, the fluorescence signal was measured using a ViewLux plate reader (PerkinElmer, Shelton, CT).
% is scaled to controls: 0 for no effect and ±100 for the full control effect; potency is read from the fitted curve at half-maximal effect.

Row | SMILES | activity change, negative = cytotoxicity | Potency
1 | CCN(CC)CCOC(=O)C1(c2ccccc2)CCCC1 | -0.303% [at 42.5 µM] | –
2 | COc1cc(C(C)(C)C)c(O)c(C(C)(C)C)c1 | 0.71% | –
3 | ClC(Cl)(Cl)c1ccc(C(Cl)(Cl)Cl)cc1 | 2.66% | –
4 | Cn1c(=O)c2c(ncn2CC(O)CO)n(C)c1=O (stereo not given) | 3.25% [at 42.5 µM] | –
5 | O=C(/C=C/c1ccc(O)c(O)c1)O[C@@H]1C[C@](O)(C(=O)O)C[C@@H](O)[C@H]1O | -2.79% | –
6 | OCCC1CCCCN1 (stereo not given) | -1.45% | –
7 | CC(=O)OCCc1ccccc1 | 1.78% | –
8 | CC/C(=C\C(=N/O)C(N)=O)C(C)[N+](=O)[O-] (stereo not given) | -2.61% | –
9 | CN(C)CCCOc1nn(Cc2ccccc2)c2ccccc12 | 0.668% [at 42.5 µM] | –
10 | CC(=O)[C@@]1(O)CC[C@H]2[C@@H]3C[C@H](C)C4=CC(=O)CC[C@]4(C)[C@H]3CC[C@@]21C | 0.0599% [at 42.5 µM] | –
11 | FC(F)(F)C(F)(F)C(F)(F)C(F)(F)C(F)(F)C(F)(F)CCI | -2.33% [at 42.5 µM] | –
12 | Nc1cnn([C@@H]2O[C@H](CO)[C@@H](O)[C@H]2O)c(=O)n1 | -0.577% | –
13 | c1ccc(CNCc2ccccc2)cc1 | 3.96% | –
14 | CN1CCC(=C2c3ccccc3C=Cc3ccccc32)CC1 | -1.06% [at 42.5 µM] | –
15 | C1=Cc2ccccc2C1 | -0.179% | –
16 | COc1ccc([C@@H]2Sc3ccccc3N(CCN(C)C)C(=O)[C@@H]2OC(C)=O)cc1 | 3.16% [at 42.5 µM] | –
17 | CN1CCN(C2=Nc3cc(Cl)ccc3Nc3ccccc32)CC1 | -2.19% [at 42.5 µM] | –
18 | C1CCC2OC2C1 (stereo not given) | 0.746% | –
19 | CC1CCc2cc(F)cc3c(=O)c(C(=O)O)cn1c23 (stereo not given) | 1% [at 42.5 µM] | –
20 | OC(CCN1CCCCC1)(c1ccccc1)C1CCCCC1 (stereo not given) | -9.56% [at 42.5 µM] | –

Row | SMILES | activity change, negative = cytotoxicity | Potency
21 | CC(C)c1ccc2c(C(C)C)cc(C(C)C)c(S(=O)(=O)O)c2c1 | 0.229% | –
22 | O=C(c1ccc(O)cc1)c1ccc(O)cc1 | 0.822% | –
23 | CCOc1cc(OCC)c(C(=O)CCC(=O)O)cc1OCC | -0.397% [at 42.5 µM] | –
24 | CCCCOCCOCCOCCOCCO | 2.34% | –
25 | CCCCCCCCCC(=O)OCC | 1.4% | –
26 | CCCCCCCCCCCCCCC1CO1 (stereo not given) | 0.789% | –
27 | Cc1nc2ccccc2n1Cc1ccc(Cl)cc1 | – | 4.22 µM (active)
28 | CC(C)(Oc1ccc(Cl)cc1)C(=O)OCCCOC(=O)C(C)(C)Oc1ccc(Cl)cc1 | 0.645% [at 42.5 µM] | –
29 | O=C(O)Cc1cc(I)c(Oc2ccc(O)c(I)c2)c(I)c1 | -0.945% | –
30 | O=C(Cl)c1ccc([N+](=O)[O-])cc1 | 0.598% | –
31 | CC(C(=O)O)c1ccc(-c2ccccc2)c(F)c1 (stereo not given) | 2.57% | –
32 | CC(Cc1cccc(C(F)(F)F)c1)NCCOC(=O)c1ccccc1 (stereo not given) | 2.15% [at 42.5 µM] | –
33 | CC(C)CC=O | 0.85% | –
34 | CN1CCC(OC(c2ccccc2)c2ccccc2)CC1 | -0.564% [at 42.5 µM] | –
35 | C[C@@H](C1=C(CCN(C)C)Cc2ccccc21)c1ccccn1 | -0.15% [at 42.5 µM] | –
36 | CC(CN)CCCN (stereo not given) | 0.366% | –
37 | O=C(O)c1cccc(N(Cc2cccnc2)c2ccc(OC(F)F)c(OC(F)F)c2)c1 | -11.3% | –
38 | CCCC[C@H]1CN(CC2CCOCC2)C(=O)OC12CCN(C1(C)CCN(C(=O)c3c(C)ncnc3C)CC1)CC2 | 0.682% | –
39 | O=C(NN1CCCC1)NS(=O)(=O)c1ccc(Cl)cc1 | 3.08% [at 42.5 µM] | –
40 | CC(C)c1ccccc1C(C)C | -0.0117% | –
